Compounds without any hit were thinned out: in the full panel of roughly 83,000, 20% have a hit.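 The test compound was applied at a single concentration to cells in 96-well plates for 48 hours, and percent growth was recorded.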 Unmarked numbers belong to inactive results. Activity calls are given as the source filed them. How the source made its calls: active means growth percent below 10; inactive means the rest.
Tests used:
Test in all cases: NCI-60 one-dose screen, 48 h (100 = growth as untreated, 0 = no growth, -100 = all killed)
Conditions in all cases: 10 µM unless noted
RPMI-8226 leukemia = test system: RPMI-8226 leukemia
OVCAR-8 ovarian = test system: OVCAR-8 ovarian
OVCAR-5 ovarian = test system: OVCAR-5 ovarian
OVCAR-4 ovarian = test system: OVCAR-4 ovarian
SK-OV-3 ovarian = test system: SK-OV-3 ovarian
IGROV1 ovarian = test system: IGROV1 ovarian
OVCAR-3 ovarian = test system: OVCAR-3 ovarian
HS 578T breast = test system: HS 578T breast
NCI/ADR-RES ovarian = test system: NCI/ADR-RES ovarian
BT-549 breast = test system: BT-549 breast
MDA-MB-435 melanoma = test system: MDA-MB-435 melanoma
SW-620 colon = test system: SW-620 colon
MCF7 breast = test system: MCF7 breast
HCT-116 colon = test system: HCT-116 colon
HCC-2998 colon = test system: HCC-2998 colon
KM12 colon = test system: KM12 colon
T-47D breast = test system: T-47D breast

SMILES	growth (RPMI-8226 leukemia)	growth (OVCAR-8 ovarian)	growth (OVCAR-5 ovarian)	growth (OVCAR-4 ovarian)	growth (SK-OV-3 ovarian)	growth (IGROV1 ovarian)	growth (OVCAR-3 ovarian)	growth (HS 578T breast) [%]	growth (NCI/ADR-RES ovarian)	growth (BT-549 breast)	growth (MDA-MB-435 melanoma)	growth (SW-620 colon)	growth (MCF7 breast)	growth (HCT-116 colon)	growth (HCC-2998 colon) [%]	growth (KM12 colon)	growth (T-47D breast)
Oc1ccccc1-c1nc2ccccn2c1NCCN1CCOCC1	93.2%	100%	91.6%	92.2%	76.5%	103%	97.3%	89.5	104%	99.2%	102%	94.8%	96.7%	93.9%	101	91.2%	
COC1(CC[C@@H](C)COC2OC(CO)C(O)C(O)C2O)O[C@H]2C[C@H]3[C@@H]4CC=C5C[C@@H](OC6OC(CO)C(OC7OC(C)C(O)C(O)C7O)C(O)C6OC6OC(C)C(O)C(O)C6O)CC[C@]5(C)[C@H]4CC[C@]3(C)[C@H]2[C@@H]1C (stereo partly drawn)	-56.3% (active)	-64.6% (active)	-86.6% (active)	-64.7% (active)	-71.8% (active)	-78.6% (active)	-73.6% (active)		-75.6% (active)	-84.2% (active)	-61.3% (active)	-96.4% (active)	-85.5% (active)	-86.1% (active)		-82.2% (active)	-4.7% (active)
C[C@H]1[C@H]2C3=CC[C@@H]4[C@@]5(C)C/C(=C/c6ccncc6)C(=O)C(C)(C)[C@@H]5CC[C@@]4(C)[C@]3(C)CC[C@@]2(C(=O)N2CCN(C)CC2)CC[C@@H]1C	50.2%	76.7%	86.7%	73.6%	82.9%	84%	76.3%	70	80.6%	89.3%	81.9%	83.1%	58.5%		82.9	67.5%	
CS(=O)(=O)c1ccc(-c2nc3cc(Cl)ccc3n2CC(=O)NO)cc1	90.9%	88.3%	100%	87.6%	96.4%	88.4%	96.1%	93.2	108%	97.6%	106%	96.2%	81.3%	103%	115	93.9%	
CS(=O)(=O)c1ccc(-c2[nH]c3ccc(F)cc3c2/C=N/NC(N)=S)cc1	12%	20.8%	28.2%	50%	13.4%	29%	11.8%	28	11.1%	39.3%	-16.3% (active)	21.3%	19.3%	8.16% (active)	24.3	18.5%	
